ATXN viability = cell viability loss in ATXN counter-screen; S2 cells (HEK-293 line with an ATXN2-luciferase reporter) viability, CellTiter-Fluor protease fluorescence, 24 h; Potency, µM (top dose mostly 56.7 µM), most hits filed as cytotoxic; 0.49% of 400,000 active; also: nearly all actives have a fitted effect of over 40% in size
ATXN2 expr inh = reduces ATXN2 reporter expression in HEK-293 cells; HEK-293 ATXN2-luciferase reporter, luminescence, 24 h; Potency, µM (doses to about 57 µM), inactives show at the top dose activity change, negative = inhibition, usual class: inhibitors; 0.72% of 360,000 active; AID 1745845; also: % is scaled to controls: 0 for no effect and ±100 for the full control effect; nearly all actives have a fitted effect of over 55% in size
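qHTS (up to 57 uM final) was run with 24 h compound exposure of reporter cells at 37 °C. Each well was multiplexed: SteadyGlo luminescence measured ATXN2-luciferase expression after a fluorogenic Gly-Phe-AFC viability readout (25 uM final).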
KB-3-1 cytotox = kills parental KB-3-1 adenocarcinoma cells; KB-3-1 viability, CellTiter-Glo ATP luminescence, 72 h; Potency, µM (highest dose often 46.1 µM), actives largely listed as cytotoxic; 1.4% of 400,000 active; AID 1347075; also: % is scaled to controls: 0 for no effect and ±100 for the full control effect; nearly all actives have a fitted effect of over 60% in size
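Viability of parental KB-3-1 cells, measured by CellTiter-Glo luminescence, followed a 72 h incubation at 37 °C with pinned compounds in phenol-red-free DMEM containing 10% FBS.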
KB-V1 cytotox = KB-V1 MDR subline cytotoxicity. KB-V1 MDR cells viability, CellTiter-Glo, 72 h. Potency, µM (top dose mostly 46.1 µM), actives largely listed as cytotoxic. 3.4% of 400,000 active. AID 1347076; also: % is scaled to controls: 0 for no effect and ±100 for the full control effect; nearly all actives have a fitted effect of over 60% in size
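Compound-treated KB-V1 multidrug-resistant cells, 72 h, 37 degrees C; viability by CellTiter-Glo. Fitted qHTS curves give the values.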
HT1080 IDH1KD tx = kills HT-1080 cells with IDH1 knockdown; HT-1080 IDH1 knockdown viability, ATP luminescence, 48 h; Potency, µM (top dose mostly 46.1 µM), for inactives: at the top dose activity, negative = toxicity, most hits filed as cytotoxic; 2% of 360,000 active;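 also: 0% = DMSO wells and -100% = cell-free medium wells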
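Assay cells: HT-1080 with IDH1 knockdown, 750 per well, RPMI/5% FBS. Exposure: 48 h at 37 °C following 2 h pre-incubation. Read: CellTiter-Glo luminescence; fitted concentration-response, curve class assigned.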
HT1080-NT tox = kills 2HG-producing HT-1080-NT fibrosarcoma cells; 1.6% of 360,000 active; HT-1080-NT fibrosarcoma viability, CellTiter-Glo ATP luminescence, 48 h; Potency, µM (highest dose often 46.1 µM), for inactives: at the top dose activity, negative = less viability, actives largely listed as cytotoxic;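 also: NT is the 2HG producing partner of a matched IDH1 knockdown line; 0% = DMSO-treated cells and -100% = media-only wells without cells; nearly all actives have a fitted effect of over 55% in size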
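Fibrosarcoma NT cells, 750 per well in 5% FBS RPMI, were exposed to compound for 48 hours. Viability: CellTiter-Glo luminescence.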
* marks the source's active call; other numbers are inactive results; i = inactive; ? = inconclusive; nt = not tested or not shown; ! = not active in a repeat. Most compounds without a hit are left out; they make up all but 6.2% or so of the library. Calls follow the shape of the dose curve; as a rule, active = well fitted curve in the direction sought with a large enough effect; inconclusive = small, poorly fitted or top-dose-only effect, or another doubt; inactive = no such curve, though single readings can be large; an effect the other way counts as inactive or inconclusive. Potency is read from the fitted curve at half-maximal effect.

SMILES	ATXN viability	ATXN2 expr inh	KB-3-1 cytotox	KB-V1 cytotox	HT1080 IDH1KD tx	HT1080-NT tox
Cc1cccc(NC(=O)C2CCN(c3nccc(C)n3)CC2)c1	i	0.0%	i	14.6µM*	5.0%	5.9%
C(#Cc1ccc(C#CCN2CCOCC2)cc1)CN1CCOCC1	i	3.9%	i	18.4µM*	2.0%	-5.1%
Cc1ccc(NC(=O)c2nc(S(=O)(=O)Cc3ccccc3F)ncc2Cl)cc1	nt	nt	i	?	nt	nt
C[C@H]1C[C@H]2[C@@H]3CCC4=CC(=O)C=C[C@]4(C)[C@@]3(F)[C@@H](O)C[C@]2(C)[C@@]1(O)C(=O)CCl	i	nt	nt	nt	nt	nt
C(=C\c1ccccc1)/CSc1nnc(-c2ccncc2)n1Cc1ccco1	i	-4.5%	i	i	-1.3%	-0.4%
C/C(=N\NC(=O)COc1ccccc1-c1ccccc1)c1ccccn1	nt	?	?	4.11µM*	?	?
CC1(C)NC(=O)N(CCOCCOc2cccc(Oc3ccccc3)c2)C1=O	i	-1.1%	i	i	-17.8%	-16.5%
CCCCN(CC)Cc1ccc(CNC(=O)Nc2ccccc2)o1	i	-16.8%	i	i	14.1µM*	1.1%
CCc1ccc(-c2nc(SCC(=O)NCCOC)c(-c3ccc(C)cc3)[nH]2)cc1	nt	nt	i	i	nt	nt
CCS(=O)(=O)N1CCC(C(=O)N2CCc3ccccc3C2)CC1	i	-5.6%	i	13µM*	0.5%	1.1%
COC(=O)[C@@]1(Cc2ccc(F)cc2)[C@H]2c3cc(C(=O)N(C)C)n(CCCNc4ncc(C(F)(F)F)cc4Cl)c3C[C@H]2CN1C(=O)c1ccccc1	?	0.0%	?	18.4µM*	?	?
CN(CCCNC(=O)c1cccn2c(=O)c3ccccc3nc12)Cc1ccccc1	?	?	?	?	20µM*	?
CCc1ccc(N(CC(=O)N2CCCC2)S(C)(=O)=O)cc1	i	nt	i	i	-5.9%	-7.3%
C=C(C)C(=O)NNc1ccccc1	i	-24.1%	i	i	20.6µM*	7.31µM*
CCN1CCCC1CNC(=O)c1cnn(-c2nccc(-c3cc(OC)ccc3OC)n2)c1C (stereo unspecified)	i	nt	nt	nt	nt	nt
CC(C)Cc1ccc(CN2C(C)C(=O)N(Cc3cn(Cc4ccco4)nn3)CCS2(=O)=O)cc1 (stereo unspecified)	?	-9.8%	i	i	-16.0%	-5.3%
Cc1ccc(-c2ccc(CN3C(CC(C)C)C(=O)N(Cc4cn(CCC5OCCO5)nn4)CCS3(=O)=O)cc2)cc1 (stereo unspecified)	35.5µM*	25.1µM*	?	i	18.4µM*	18.4µM*
N#Cc1nc(-c2ccc(OCc3ccccc3Cl)cc2)oc1N1CCCCCC1	nt	nt	i	i	nt	nt
Cc1cc(C)n(-c2nc3ccccc3c(=O)n2OCC(=O)OCc2ccccc2)n1	?	?	23.1µM*	i	?	?
COc1ccc(-c2csc(NC3OC(=O)c4c3ccc(OC)c4OC)n2)cc1OC (stereo unspecified)	?	?	i	i	2.59µM*	2.06µM*
O=C1NC[C@@H](CCCCN2C[C@H](Cc3ccccc3)N(CCC3CCCCC3)C(=O)C2=O)N(Cc2ccccc2)C1=O	i	-5.5%	?	?	20.6µM*	?
CC1CCCCN1C(=O)C1CCN(c2nc(-c3ccccc3)nc3c2CCC3)CC1 (stereo unspecified)	?	?	20.6µM*	i	10.6%	-1.1%
COc1ccc(S(=O)(=O)NC(=O)C2(C)CCN2C(=O)Cc2cc(C)cc(C)c2)cc1 (stereo unspecified)	i	6.1%	i	i	2.4%	10.8%
N#Cc1ccc(OCC(O)CN2CCN(c3ncc(C(F)(F)F)cc3Cl)CC2)cc1 (stereo unspecified)	i	?	14.6µM*	7.31µM*	?	?
Cc1cccc(CNC(=O)c2cnn(-c3nccc(-c4ccccc4C(F)(F)F)n3)c2C)n1	i	nt	nt	nt	nt	nt
